Screening data (PubChem BioAssay)
Many of the other results were omitted from the sample, so hits are more common in it than they were.
Dicer inh – inhibitors of Dicer pre-microRNA processing, primary screen, biochemical, cat-ELCCA, chemiluminescence. cat-ELCCA pre-miR-21 Dicer processing; active compounds read high. z-score at 25 µM. Endoribonuclease Dicer (Homo sapiens), Q9UPY3. 47,000 compounds, 6% hits; in the data active means z-score above about 3, passing the limit was not always enough;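 further: higher signal means more uncleaved substrate so more Dicer inhibition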
Of the large screens only hits and unclear results are named; the others gave an inactive call.

CCOCCOC(=O)C(C)Oc1ccc2c(=O)c(Oc3cc(C)c(Cl)c(C)c3)coc2c1 (stereo not given)	none
CCOC(=O)c1c(NC(=O)Nc2sc(C)c(-c3ccccc3)c2C(=O)OCC)sc(C)c1-c1ccccc1	none
CSc1nnc(SCC(=O)c2ccc3c(c2)OCCO3)s1	none
CS/C(=N\S(=O)(=O)c1ccccc1)N1CCCCC1	none
COC(=O)c1sccc1Oc1ccc(C(F)(F)F)cc1NC(=O)c1cnn(-c2ccc([N+](=O)[O-])cc2)c1C(F)(F)F	Dicer inh 4
O=C(O)c1ccc(N2C(=O)C3C4c5ccccc5C(c5ccccc54)C3C2=O)cc1Cl (stereo not given)	none
c1ccc(Nc2nc(-c3ccccc3)nc3ccccc23)cc1	none
Cc1ccc(N2C(=O)C3C4C=CC(CO)(O4)C3C2=O)cc1Br (stereo not given)	none
S=C(N/N=C\c1cccc2ccccc12)Nc1cccc(Cl)c1Cl	Dicer inh 3.77
CCCC(=O)N1c2cc(C)ccc2C(=C2SC(C(=O)OC)=C(C(=O)OC)S2)C(=S)C1(C)C	none
COc1ccc2cc(C(=O)/C=C/N(C)C)ccc2c1	none
C/C(Nc1ccc(C)cc1)=C1/CCOC1=O	none
O=C(CSc1nnc(Cc2cccs2)n1-c1ccccc1)c1c[nH]c2ccccc12	none
COc1ccc(C2CC(c3ccccc3O)=NN2)cc1 (stereo not given)	Dicer inh 4.2
Clc1ccccc1Cc1cn2cc(-c3ccccc3)nc2s1	Dicer inh 4.1
Cc1ccc(C)c(S(=O)(=O)Nc2ccc3oc4c(c3c2)C(=O)CCC4)c1	none
CCC(=O)Oc1c(C)cc(O)c2ccccc12	none
CCOc1ccc(NCN2C(=O)c3ccc([N+](=O)[O-])cc3C2=O)cc1	none
Cc1noc(C)c1NC(=O)NCC1CCN(S(=O)(=O)c2ccccc2)CC1	none
COc1ccc(/C=C/c2sc(C)c(C)[n+]2C)cc1	none
CCOc1cc(C2C(C(=O)OC3CCCCC3)=C(C)NC3=C2C(=O)CC(C)(C)C3)ccc1O (stereo not given)	none
CC(C)(Oc1ccc(C(C)(C)C)cc1)C(=O)O	none
CC1CCc2c(sc3nnn(CC(N)=O)c(=O)c23)C1 (stereo not given)	Dicer inh 6.4
CSc1ccc(C2C3=C(CCCC3=O)Nc3ccccc3N2C(=O)c2ccccc2)cc1 (stereo not given)	none
N#Cc1cc(N)ccc1SCc1ccccc1	none
Nc1[nH]c(=S)[nH]c(=O)c1C(c1ccc([N+](=O)[O-])cc1)c1c(N)[nH]c(=S)[nH]c1=O	none
CCOC(=O)/C(N=Nc1ccc(C)cc1C)=C(\C)O	none
Cc1ccccc1CSc1nc2c(c(=O)n(C)c(=O)n2C)n1C	Dicer inh 5.2
CCCCn1c(COc2ccc(OC)cc2)nc2ccccc21	none
CCOC(=O)Nc1sc(C(=O)OC(C)C)c(C)c1C(N)=O	none
CC(C)(C)c1cc2nc(C(F)(F)F)cc(N/N=C/c3ccccc3)n2n1	none
CC1=C(C#N)C(c2ccccc2F)C2=C(CCCC2=O)N1 (stereo not given)	none
CCOC(=O)C1CCN(c2cc(C)c(C#N)c3nc4ccccc4n23)CC1	none
O=C(CSc1nnc2scc(-c3ccc(Cl)cc3)n12)Nc1nc(-c2ccccc2)ns1	none
COc1ccc(OC)c(CN2CCN(Cc3ccncc3)CC2)c1	none
O=C1c2cccc3cccc(c23)C(=O)N1c1ccc(Cl)cc1	Dicer inh 6
COc1ccc(S(=O)(=O)Nc2cc(Cl)c3oc(=O)sc3c2)cc1	Dicer inh 8.94
Cc1ccc2c(c1)-c1cc(C)nn1C(c1ccccc1O)N2 (stereo not given)	none
CCOC(=O)[C@@H](N)Cc1ccc(O)c(O)c1	none
Nc1cc(=O)[nH]c(=O)n1-c1ccccc1	none
CCCCc1c(C)c(C#N)c2nc3ccccc3n2c1-n1ccnc1C	Dicer inh 8.3
CCCCOC(=O)C1=C(C)NC2=C(C(=O)CCC2)C1c1ccc(OCCC)c(OC)c1 (stereo not given)	none
C=C(C)c1cccc(C(C)(C)NC(=O)NCCc2ccccc2)c1	none
O=C(NCc1ccco1)c1cc2n(n1)C(C(F)(F)F)CC(c1ccc3c(c1)OCO3)N2 (stereo not given)	Dicer inh 3.8
CC(C)C(C(=O)O)N1C(=O)NC2NC(=O)NC21 (stereo not given)	none
CC(C)NC(=S)Nc1cccc2ccccc12	Dicer inh 6.1
CCOC(=O)c1c(NC(=O)CSc2nnc(C)c(=O)[nH]2)sc2c1CCCC2	Dicer inh 3.3
Cc1cc(Cl)ccc1NC(=S)NNC(=O)c1ccccc1Cl	none
COC(=O)c1ccc([C@@H]2Nc3c(OC)ccc(Cl)c3[C@@H]3C=CC[C@@H]32)cc1	none
CN(C)c1ccc(C2N(C)c3ccccc3N2C)cc1	none
FC(F)(F)c1cccc(N/N=C/c2cc(-c3ccccc3)c(C(F)(F)F)s2)c1	none
Cn1c(=O)n(CC(=O)O)c2ccccc21	Dicer inh 3.6
CC(C)(C)c1cc2nc(C(F)(F)F)cc(NNC(=O)Nc3ccccc3)n2n1	none
CCOC(=O)c1cnc(Nc2nc(C(C)(C)C)cs2)nc1C	none
N#Cc1c(NC(=O)CSc2nnnn2-c2ccccc2)sc2c1CCCC2	none
CC1=C(C#N)C(c2ccc(F)cc2)C2=C(CC(c3ccccc3)CC2=O)N1 (stereo not given)	none
CCN(CC)c1ccc(Nc2nc(-c3cccnc3)cs2)cc1	none
CCCN1C(=O)C(O)(CC(=O)c2ccc(OC)cc2OC)c2cc(Br)ccc21 (stereo not given)	none
COCCN1C(=O)CC(C(=O)OC)=C1C	none
COCCN1C(=O)C(=O)/C(=C(/O)c2ccccc2)C1c1ccccc1OC (stereo not given)	none
COc1ccc2[nH]cc(CCNS(C)(=O)=O)c2c1	none
COCCCn1c(O)c(C#N)c(C)cc1=O	none
N#Cc1c(NC(=O)CSc2ccc(Cl)cc2)sc2c1CCC2	none
CS/C(=N\S(=O)(=O)c1ccccc1)N1CCCC1	none
CC1=C(C)CC2C(=O)N(c3ccccc3F)C(=O)C2C1 (stereo not given)	Dicer inh 4.9
CCCNc1nc2c(c(=O)[nH]c(=O)n2C)n1CCO	none
CC(C)(C)c1cc(C(=O)Oc2cccnc2)cc(C(=O)Oc2cccnc2)c1	none
COC(=O)c1ccc(S(=O)(=O)N2CCCCCC2)n1C	none
COC(=O)C(Cc1ccc(Cl)cc1Cl)Sc1ccc(Cl)cc1 (stereo not given)	none
CCCCOC(=O)c1c(N)n(-c2ccc(OC)cc2)c2nc3ccccc3nc12	none
O=C(Nc1ncn[nH]1)c1cc2ccccc2o1	Dicer inh 4.9
ON(Cc1cccc(C(F)(F)F)c1)Cc1cccc(C(F)(F)F)c1	none
O=C1C(=O)N(Cc2cccnc2)C(c2ccccc2Cl)/C1=C(\O)c1ccc(Cl)cc1 (stereo not given)	none
O=[N+]([O-])c1cc(Cl)c(N2CCOCC2)cc1N1CCOCC1	none
CC1(C)CC(=O)c2sc(NC(=O)COc3ccc(Cl)cc3)nc2C1	none
Cc1cc(-c2nnc(C(F)(F)F)o2)ccc1NC(=O)c1cccs1	none
Oc1ccc(Cl)c(C(c2c[nH]c3ccccc23)c2c[nH]c3ccccc23)c1	none
CC1=C(C(=O)OC2CCCCC2)C(c2ccccc2C)C2=C(CCCC2=O)N1 (stereo not given)	none
CC(C)N(C(=O)CSc1nc2ccccc2s1)c1ccccc1	none
O=C(c1ccncc1)N(c1cc2sc(=O)oc2c2ccccc12)S(=O)(=O)c1cccs1	none
